As a reminder, the AC50 is the concentration giving half of the maximal activity seen. As a reminder, the inhibition is the change of the read-out against control, counted positive when it falls. The IC50 is the concentration needed to halve the response being measured.

The values below come from PubChem BioAssay.

A short description of assay [1]: viability loss in pontine glioma line – cell-based, SU-DIPG-XVII, MIPE5.0, CellTiter-Glo, qHTS, dose response (AID 1347060; cut-off not given, nearly all actives have AC50 up to about 26 µM;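 further: cells exposed to compound for 48 hours before viability readout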). Particulars: CellTiter-Glo ATP luminescence. (In ATP-based viability assays light output follows the ATP content of the culture.)
The nature of assay [2]: viability loss in pontine glioma line – cell-based, JHH-DIPG-1, MIPE4.0, CellTiter-Glo, qHTS, dose response (AID 1347062; cut-off not given, nearly all actives have AC50 up to about 27 µM;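 further: cells exposed to compound for two days before readout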). The conditions noted are these: JHH-DIPG-1 viability, CellTiter-Glo ATP luminescence.
Assay [3] is described as follows: viability loss in pontine glioma line – cell-based, SU-DIPG-IV, MIPE4.0, CellTiter-Glo, qHTS, dose response (AID 1347063; cut-off not given, nearly all actives have AC50 up to about 30 µM;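 further: compound exposure lasted 48 hours before the viability readout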). Particulars: CellTiter-Glo ATP luminescence.
Assay [4] can be described thus: viability loss in pontine glioma line – cell-based, SU-DIPG-XIII, MIPE5.0, CellTiter-Glo, qHTS, dose response (AID 1347064; cut-off not given, nearly all actives have AC50 up to about 23 µM;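 further: cells exposed to compound for 48 hours before the viability read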). The conditions noted are these: CellTiter-Glo ATP luminescence.
A short description of assay [5]: viability loss in pontine glioma line – cell-based, SU-DIPG-XXV, MIPE5.0, CellTiter-Glo, qHTS, dose response (AID 1347065; cut-off not given, nearly all actives have AC50 up to about 26 µM;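 further: cells exposed to compound for 48 hours before ATP readout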). Particulars: CellTiter-Glo ATP luminescence.
The nature of assay [6]: JHH-DIPG-1 glioma cell viability, MIPE5.0 library, CellTiter-Glo luminescence, qHTS (AID 1347067; cut-off not given, nearly all actives have AC50 up to about 26 µM;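 further: cells exposed to compound for 48 hours before readout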). Particulars: JHH-DIPG-1 glioma viability, CellTiter-Glo ATP luminescence.
Assay [7] can be described thus: compounds altering HSF1 focus formation in cells – imaging, Selleck Cancer Library (AID 1347162; in the data active means plate-normalised HSF1 focus index below about 0.46). The conditions noted are these: human cells, HSF1 nuclear foci imaging, at 10 µM; SSMD: measured here: HSF1 foci SSMD mean; cell count: measured here: cell number; plate-normalised HSF1 focus index: stronger effect = lower value.
The nature of assay [8]: growth inhibition, single agent or in combination, cell-based, chromothripsis tumors, cisplatin or BGB combos (AID 1671449).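 Further: cells exposed for 96 hours; 0% = vehicle DMSO and 100% = killing by high DMSO.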 The conditions noted are these: LFS_MB_P medulloblastoma cells.
Assay [9] can be described thus: growth inhibition, single agent and combos, cell-based, chromothripsis tumors, cisplatin or BGB combos (AID 1671450).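 Further: cells exposed to compound for four days; 0% = vehicle DMSO and 100% = cell killing by high DMSO.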 The conditions noted are these: HDN33 neuroblastoma cells, stronger effect = higher value.
The nature of assay [10]: growth inhibition, single agents and combos, ICB984, cell-based, cisplatin or BGB combos, synergistic combos for chromothripsis tumors (AID 1671451; call rule not given here;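 further: cells exposed for 96 hours before readout; 0% = vehicle DMSO and 100% = killing by high DMSO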). The conditions noted are these: ICB984 medulloblastoma cells, drug combinations, stronger effect = higher value.
Assay [11] is described as follows: growth inhibition, single agents and combos, HTB85, cell-based, BGB or cisplatin IC20 combos, synergistic combos for chromothripsis tumors (AID 1671453).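 Further: cells exposed for 96 hours before readout; 0% = vehicle DMSO and 100% = high DMSO killing control.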 Particulars: HTB85 osteosarcoma cells, drug combinations, stronger effect = higher value.
Assay [12] is described as follows: growth inhibition, MDA-MB-436, cell-based, BGB or cisplatin combos, synergistic combos for chromothripsis tumors (AID 1671458; call rule not given here;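 further: cells exposed for 96 hours; 0% = vehicle DMSO and 100% = killing by high DMSO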). The conditions noted are these: MDA-MB-436 breast carcinoma growth inhibition, drug combinations, stronger effect = higher value.
Assay [13] in a line: BT084 cell growth, single and combined drugs, ICGC_MB145, cisplatin and BGB IC40 combos (AID 1671461).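 Further: cells exposed to drugs for 96 hours; 0% = vehicle DMSO and 100% = high DMSO full killing control.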 Particulars: BT084 medulloblastoma cells, drug combinations, stronger effect = higher value.
A short description of assay [14]: RCMB18 cell growth, single agent and combined, cisplatin and BGB IC40 combos (AID 1671462).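 Further: cells exposed to compound for four days.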 Particulars: RCMB18 medulloblastoma cells, stronger effect = higher value.
A short description of assay [15]: growth inhibition of DIPG cells – cell-based, MIPE4.0 library, CellTiter-Glo luminescence, qHTS (AID 1347066; cut-off not given, nearly all actives have AC50 up to about 30 µM;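 further: cells exposed to compound for 48 hours before readout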). Particulars: SU-DIPG-VI viability, CellTiter-Glo ATP luminescence.
A short description of assay [16]: growth inhibition of DIPG cells – cell-based, MIPE5.0 library, qHTS (AID 1347068; cut-off not given, nearly all actives have IC50 up to about 30 µM;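 further: cells exposed to compound for 48 hours before viability readout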). Particulars: SU-DIPG-XXV viability.
Assay [17] can be described thus: viability loss with induced miR-34 in A549 – imaging, A549 dox-inducible miR-34, nuclei and caspase counts, primary screen (AID 1347080;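 active means compounds whose cell count with miR-34 switched on is under 0.7 times the count with it off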). The conditions noted are these: A549 miR-34 inducible, Hoechst nuclei count, 48 h.
The nature of assay [18]: MELAS cybrid and Rieske KO viability enhancers – cell-based, MELAS cybrids, Rieske KO mouse fibroblasts, CellTiter-Glo, primary screen (AID 1508586;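 active means mean z-score across replicates of 1.96 or higher in either the MELAS or the Rieske mutant cell line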;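 further: z relative to plate mean and SD of compound and empty wells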). Particulars: low glucose.

SMILES strings stand for the structures. Values joined by “and” are separate entries in the source; they are usually repeats but may differ in a detail not shown here. Equal values may be shown once. Records with an inconclusive call do not appear. The source holds several records for some structures; these can differ, active in one and inactive in another. Active and inactive are the calls of the source. Unless noted, no stated cut-off is given here; in the data, active means inhibition above about 80%; inactive means the rest.

Take `COc1ccc(S(=O)(=O)N(C(C)=O)c2ccccc2/C=C/c2cc[n+]([O-])cc2)cc1`: the concentration at half-maximal activity (AC50) is 1.48 µM (active) in [1]; 0.935 µM (active) in assay [2]; 0.372 µM (active) in [3]; 2.63 µM (active) in assay [4]; 1.18 µM (active) in assay [5]; 1.86 µM (active) in assay [6].
For the compound `Cc1[nH]c2ccccc2c1CCNCc1ccc(/C=C/C(=O)NO)cc1`, the AC50 in [1] is 1.18 µM (active); in assay [2], 0.132 µM (active); in assay [3] it was 0.332 µM (active); in assay [4], 0.166 µM (active); in assay [5] it was 0.148 µM (active); in assay [6], 0.166 µM (active). In [7], the SSMD is -3.12. The cell count in assay [7] is 7220. For the same compound, the plate-normalised HSF1 focus index in assay [7] was 0.803 (inactive). Further, the inhibition was 42% (inactive) and 87.2% (active) in [8] (at 0.5 µM, stronger effect = higher value); -5.26% and -19.1% in assay [8] (measured here: combination with BGB IC20, at 0.005 µM); -17.3% and -29% in assay [8] (measured here: combination with BGB IC40, at 0.005 µM); -6.97% and -48.6% in assay [8] (measured here: combination with BGB IC40, at 0.05 µM); 84.3% and 119% in assay [8] (measured here: combination with cisplatin, at 0.5 µM, stronger effect = higher value); 120% and 116% in assay [8] (measured here: combination with cisplatin, at 5 µM, stronger effect = higher value). In addition, the inhibition in assay [9] (BGB combo, at 5 µM) was 99.9% and 99.7%; in [9] (at 0.5 µM), 99.7% (active) and 60.8% (inactive); in [9] (cisplatin combo, at 5 µM) it was 99.9% and 100%; in [9] (measured here: with BGB IC20 combination, at 0.5 µM) it was 99.5% and 57.1%; in assay [9] (measured here: with cisplatin IC20 combination, at 0.5 µM) it was 99.8% and 58.2%; in assay [9] (single agent, at 5 µM), 99.9%. Also, the inhibition in assay [10] (BGB IC20 combo, at 0.005 µM) was 86.9% and 15.5%; in assay [10] (BGB IC40 combo, at 0.005 µM), 98.3% and 28.4%; in assay [10] (BGB IC40 combo, at 0.05 µM), 99.9% and 97.7%; in [10] (at 0.5 µM) it was -9.68% (inactive) and -7.76% (inactive); in [10] (cisplatin combo, at 0.05 µM), 99.9% and 97.7%; in [10] (cisplatin combo, at 0.5 µM) it was -13.7% and 4.07%. The inhibition in assay [10] (cisplatin combo, at 5 µM) is 25.1% and -22.1%; in [10] (measured here: 5 uM single agent, at 5 µM) it was 26.1% and 8.36%; in assay [11] (at 0.5 µM), 99.9% (active) and 73.4% (inactive); in assay [11] (measured here: with BGB IC20, at 0.5 µM) it was 100% and 62.5%; in assay [11] (measured here: with BGB IC20, at 5 µM), 99.9% and 99.8%; in assay [11] (measured here: with cisplatin IC20, at 0.5 µM), 100% and 90.3%. Besides, the inhibition is 100% in assay [11] (measured here: with cisplatin IC20, at 5 µM); 99.9% and 100% in assay [11] (single agent, at 5 µM); 68.6% (inactive) and 35.2% (inactive) in [12] (at 0.5 µM); 60.4% and 26.7% in assay [12] (measured here: BGB combination, at 0.5 µM); 70.3% and 56.2% in assay [12] (measured here: BGB combination, at 5 µM); 66.3% and 33.8% in assay [12] (measured here: cisplatin combination, at 0.5 µM). Further, the inhibition in [12] (measured here: cisplatin combination, at 5 µM) is 80.8% and 74.3%; in [13] (at 0.5 µM) it was 90.4% (active) and 65.9% (inactive); in [13] (cisplatin combination, at 0.5 µM) it was 101% and 78.2%; in assay [13] (cisplatin combination, at 5 µM), 102% and 105%; in [13] (measured here: BGB IC40 combination 0.05 uM, at 0.05 µM), 52.7% and 3.36%; in assay [13] (single agent, at 5 µM), 109% and 106%. Moreover, the inhibition in assay [14] (at 0.5 µM) is 91% (active) and 38.1% (inactive); in assay [14] (cisplatin combo, at 5 µM), 99% and 97.8%; in [14] (measured here: BGB IC40 combination, at 0.05 µM), 28.7% and -11.4%; in assay [14] (measured here: combination with cisplatin, at 0.5 µM), 95.9% and 50.4%; in assay [14] (single agent, at 5 µM), 97.1% and 93.2%.
Consider `COc1ccc(F)c(F)c1C(=O)c1cnc(NC2CCN(S(C)(=O)=O)CC2)nc1N`, for which the AC50 in [1] is 1.86 µM (active); in assay [2], 2.64 µM (active); in [3], 1.18 µM (active); in assay [5], 2.09 µM (active); in assay [6], 3.72 µM (active). Besides, in assay [15], the outcome was inactive. Further, in assay [16], the IC50 is 1.86 µM (active). For the same compound, the fold change is 0.981 (inactive) in assay [17] (stronger effect = lower value, cell number ratio, induced over uninduced) and 0.805 in [17] (measured here: relative caspase fold change +Dox/-Dox). Also, the cell count was found to be 1740 in assay [17] (measured here: total cells with miR-34 induction, stronger effect = lower value) and 1770 in [17] (measured here: total cells without miR-34 induction). The z-score was 2.86 (active) in assay [18] (MELAS cybrid survival, CellTiter-Glo 48 h, stronger effect = higher value) and -3.07 in assay [18] (Rieske KO mouse fibroblast survival, CellTiter-Glo 72 h).
